From PubChem BioAssay (NCATS)
Records with an inconclusive call do not appear. The source made the active and inactive calls. Calls follow the shape of the dose curve; as a rule, active = well fitted curve in the direction sought with a large enough effect; inconclusive = small, poorly fitted or top-dose-only effect, or another doubt; inactive = no such curve, though single readings can be large; an effect the other way counts as inactive or inconclusive.

Key:
CP262 = assay: qHTS profiling for inhibitors of Plasmodium falciparum proliferation (AID 504749); also: nearly all actives have a fitted effect of over 60% in size; conditions: P. falciparum in erythrocytes, SYBR Green DNA, 72 h; series mostly up to 28.7 µM
Method in brief: (§1)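 P. falciparum-infected erythrocytes (0.3% parasitemia, 2.5% hematocrit final) were exposed to compounds for 72 h at 37 C in 5% CO2, then lysed with SYBR Green buffer overnight at room temperature; parasite DNA fluorescence was normalized to artemisinin and DMSO controls.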

CP265 = assay: as above; conditions: P. falciparum in erythrocytes, SYBR Green DNA, 72 h; series mostly up to 28.7 µM
Method in brief: as §1

CP266 = assay: as above; conditions: P. falciparum in erythrocytes, SYBR Green DNA, 72 h; series mostly up to 28.7 µM
Method in brief: as §1

CP268 = assay: as above; conditions: P. falciparum in erythrocytes, SYBR Green DNA, 72 h; series mostly up to 28.7 µM
Method in brief: as §1

CP269 = assay: as above; conditions: P. falciparum in erythrocytes, SYBR Green DNA, 72 h; series mostly up to 28.7 µM
Method in brief: as §1

CP286 = assay: as above; conditions: P. falciparum in erythrocytes, SYBR Green DNA, 72 h; series mostly up to 28.7 µM
Method in brief: as §1

CP291 = assay: as above; conditions: P. falciparum in erythrocytes, SYBR Green DNA, 72 h; series mostly up to 28.7 µM
Method in brief: as §1

CP297 = assay: as above; conditions: P. falciparum in erythrocytes, SYBR Green DNA, 72 h; series mostly up to 28.7 µM
Method in brief: as §1

CP305 = assay: as above; conditions: P. falciparum in erythrocytes, SYBR Green DNA, 72 h; series mostly up to 28.7 µM
Method in brief: as §1

CP315 = assay: as above; conditions: P. falciparum in erythrocytes, SYBR Green DNA, 72 h; series mostly up to 28.7 µM
Method in brief: as §1

CP325 = assay: as above; conditions: P. falciparum in erythrocytes, SYBR Green DNA, 72 h; series mostly up to 28.7 µM
Method in brief: as §1

CP329 = assay: as above; conditions: P. falciparum in erythrocytes, SYBR Green DNA, 72 h; series mostly up to 28.7 µM
Method in brief: as §1

CP335 = assay: as above; conditions: P. falciparum in erythrocytes, SYBR Green DNA, 72 h; series mostly up to 28.7 µM
Method in brief: as §1

DIV14 = assay: as above; conditions: P. falciparum in erythrocytes, SYBR Green DNA, 72 h; series mostly up to 28.7 µM
Method in brief: as §1

DIV17 = assay: as above; conditions: P. falciparum in erythrocytes, SYBR Green DNA, 72 h; series mostly up to 28.7 µM
Method in brief: as §1

DIV30 = assay: as above; conditions: P. falciparum in erythrocytes, SYBR Green DNA, 72 h; series mostly up to 28.7 µM
Method in brief: as §1

Dd2 = assay: as above; conditions: P. falciparum in erythrocytes, SYBR Green DNA, 72 h; series mostly up to 28.7 µM
Method in brief: as §1

ECU = assay: as above; conditions: P. falciparum in erythrocytes, SYBR Green DNA, 72 h; series mostly up to 28.7 µM
Method in brief: as §1

FAB9 = assay: as above; conditions: P. falciparum in erythrocytes, SYBR Green DNA, 72 h; series mostly up to 28.7 µM
Method in brief: as §1

GB4 = assay: as above; conditions: P. falciparum in erythrocytes, SYBR Green DNA, 72 h; series mostly up to 28.7 µM
Method in brief: as §1

HB3 = assay: as above; conditions: P. falciparum in erythrocytes, SYBR Green DNA, 72 h; series mostly up to 28.7 µM
Method in brief: as §1

ICS = assay: as above; conditions: P. falciparum in erythrocytes, SYBR Green DNA, 72 h; series mostly up to 28.7 µM
Method in brief: as §1

JCK = assay: as above; conditions: P. falciparum in erythrocytes, SYBR Green DNA, 72 h; series mostly up to 28.7 µM
Method in brief: as §1

N140 = assay: as above; conditions: P. falciparum in erythrocytes, SYBR Green DNA, 72 h; series mostly up to 28.7 µM
Method in brief: as §1

P93_24 = assay: as above; conditions: P. falciparum in erythrocytes, SYBR Green DNA, 72 h; series mostly up to 28.7 µM
Method in brief: as §1

P94_40 = assay: as above; conditions: P. falciparum in erythrocytes, SYBR Green DNA, 72 h; series mostly up to 28.7 µM
Method in brief: as §1

PAD = assay: as above; conditions: P. falciparum in erythrocytes, SYBR Green DNA, 72 h; series mostly up to 28.7 µM
Method in brief: as §1

PC15 = assay: as above; conditions: P. falciparum in erythrocytes, SYBR Green DNA, 72 h; series mostly up to 28.7 µM
Method in brief: as §1

PC26 = assay: as above; conditions: P. falciparum in erythrocytes, SYBR Green DNA, 72 h; series mostly up to 28.7 µM
Method in brief: as §1

PC49 = assay: as above; conditions: P. falciparum in erythrocytes, SYBR Green DNA, 72 h; series mostly up to 28.7 µM
Method in brief: as §1

SC27B = assay: as above; conditions: P. falciparum in erythrocytes, SYBR Green DNA, 72 h; series mostly up to 28.7 µM
Method in brief: as §1

TAB109 = assay: as above; conditions: P. falciparum in erythrocytes, SYBR Green DNA, 72 h; series mostly up to 28.7 µM
Method in brief: as §1

TAB113 = assay: as above; conditions: P. falciparum in erythrocytes, SYBR Green DNA, 72 h; series mostly up to 28.7 µM
Method in brief: as §1

TAB165 = assay: as above; conditions: P. falciparum in erythrocytes, SYBR Green DNA, 72 h; series mostly up to 28.7 µM
Method in brief: as §1

W2 = assay: as above; conditions: P. falciparum in erythrocytes, SYBR Green DNA, 72 h; series mostly up to 28.7 µM
Method in brief: as §1

[1] = qHTS for Inhibitors of Plasmodium falciparum (7G8) proliferation (AID 504316); also: nearly all actives have a fitted effect of over 65% in size; also: potency is read from the fitted curve at half-maximal effect
Method in brief: (§2)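 Erythrocytes infected with P. falciparum line (0.3% parasitemia, 2.5% hematocrit final) incubated with compounds 72 h at 37 °C, 5% CO2; SYBR Green lysis buffer added, fluorescence read next day. Normalized to 0.29 uM artemisinin and DMSO.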

[2] = qHTS for Inhibitors of Plasmodium falciparum (HB3) proliferation (AID 504318); also: nearly all actives have a fitted effect of over 60% in size; also: potency is read from the fitted curve at half-maximal effect
Method in brief: as §2

[3] = qHTS for Inhibitors of Plasmodium falciparum (CP250) proliferation (AID 504320)
Method in brief: as §2

[4] = qHTS for Inhibitors of Plasmodium falciparum (GB4) proliferation (AID 504315); also: nearly all actives have a fitted effect of over 50% in size
Method in brief: as §2

Measured: Potency

CCOC(=O)C(CS)NCCN[C@@H](CS)C(=O)OCC (some centres not stated)
inactive: CP262 | CP265 | CP266 | CP268 | CP269 | CP286 | CP291 | CP297 | CP305 | CP315 | CP325 | CP329 | CP335 | DIV14 | DIV17 | DIV30 | Dd2 | ECU | FAB9 | GB4 | HB3 | ICS | JCK | N140 | P93_24 | P94_40 | PAD | PC15 | PC26 | PC49 | SC27B | TAB109 | TAB113 | TAB165 | W2

CCCCS(=O)(=O)N1CCc2nc(COc3ccccc3)c3c(c2C1)CO[C@@H](C)C3
inactive: [1] | [2] | [3]

CCOC(=O)NN=C1C[C@@H](O)[C@@H](O)[C@@H]2[C@H]3C(=O)N(CC)C(=O)[C@@H]3CC[C@@H]12
inactive: [1] | [2] | [3]

CCCCS(=O)(=O)N1C2=NC(C(=O)OC)=C(C(=O)OC)[C@@H]3Nc4ccccc4[C@]23C[C@H]1C(=O)OC
inactive: [4] | [3]

COC(=O)C1=C(C(=O)OC)[C@@H]2N(Cc3ccccc3)c3ccccc3[C@@]23C[C@@H](C(=O)OC)N(S(=O)(=O)c2c(C)noc2C)C3=N1
active: [1] 1690 nM

CC(=O)OC[C@H]1O[C@H](C#Cc2ccc(C)cc2C)C=C[C@H]1OC(C)=O
active: [1] 1690 nM
inactive: [3]

COC(=O)C1=C(C(=O)OC)[C@@H]2N(Cc3ccccc3)c3ccccc3[C@@]23C[C@@H](C(=O)OC)N(S(=O)(=O)c2ccc(OC)cc2)C3=N1
active: [2] 1900 nM
